± gives the standard deviation of the averaged measurements.
What was measured:
Assay in all cases: promoter activity interaction Z-score (Lux/OD deviation from empty-vector control); higher = stronger promoter induction by the compound
[1] = system: E. coli BW25113 acrABp lux reporter
In short: (§1)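 OD600 and luminescence of E. coli BW25113 reporter cultures (40 µl LB Lennox, 384-well plates, 37°C) were measured every 30 min for 12 h. Integration ran over 0–8 h for wild type or 1–9 h for deletion strains, and wells with growth below 10% of the median were dropped. The score is the Z-transformed residual of growth-normalised luminescence fitted against a control.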

[2] = system: E. coli BW25113 micFp lux reporter
In short: as §1

[3] = system: E. coli BW25113 ompFp lux reporter
In short: as §1

[4] = system: E. coli BW25113 robp lux reporter
In short: as §1

[5] = system: E. coli BW25113 soxSp lux reporter
In short: as §1

[6] = system: E. coli BW25113 tolCp lux reporter
In short: as §1

[7] = 8.6 µg/ml, genetic background: wild type
[8] = 8.6 µg/ml, genetic background: ΔmarA
[9] = 8.6 µg/ml, genetic background: Δrob
[10] = 8.6 µg/ml, genetic background: ΔsoxS
[11] = 17.1 µg/ml, genetic background: wild type
[12] = 17.1 µg/ml, genetic background: ΔmarA
[13] = 17.1 µg/ml, genetic background: Δrob
[14] = 17.1 µg/ml, genetic background: ΔsoxS
[15] = 34.3 µg/ml, genetic background: wild type
[16] = 34.3 µg/ml, genetic background: ΔmarA
[17] = 34.3 µg/ml, genetic background: Δrob
[18] = 34.3 µg/ml, genetic background: ΔsoxS
[19] = 68.6 µg/ml, genetic background: wild type
[20] = 68.6 µg/ml, genetic background: ΔmarA
[21] = 68.6 µg/ml, genetic background: Δrob
[22] = 68.6 µg/ml, genetic background: ΔsoxS

Nc1ccc(C(=O)O)cc1 [4-Aminobenzoic acid]
promoter activity interaction Z-score [1, 7]: -0.327 ± 0.11 | promoter activity interaction Z-score [1, 8]: -0.528 ± 0.3 | promoter activity interaction Z-score [1, 9]: 0.0646 ± 0.18 | promoter activity interaction Z-score [1, 10]: 0.357 ± 0.28 | promoter activity interaction Z-score [1, 11]: 0.051 ± 0.24 | promoter activity interaction Z-score [1, 12]: -0.48 ± 0.058 | promoter activity interaction Z-score [1, 13]: 0.185 ± 0.16 | promoter activity interaction Z-score [1, 14]: 0.299 ± 0.26 | promoter activity interaction Z-score [1, 15]: -0.112 ± 0.046 | promoter activity interaction Z-score [1, 16]: -0.447 ± 1.1 | promoter activity interaction Z-score [1, 17]: -0.379 ± 0.054 | promoter activity interaction Z-score [1, 18]: 0.511 ± 1.2 | promoter activity interaction Z-score [1, 19]: 0.119 ± 0.39 | promoter activity interaction Z-score [1, 20]: 1.54 ± 0.67 | promoter activity interaction Z-score [1, 21]: 1.31 ± 0.45 | promoter activity interaction Z-score [1, 22]: 1.66 ± 1.3 | promoter activity interaction Z-score [2, 7]: 0.00335 ± 0.11 | promoter activity interaction Z-score [2, 8]: 0.0686 ± 0.11 | promoter activity interaction Z-score [2, 9]: 0.0394 ± 0.14 | promoter activity interaction Z-score [2, 10]: 0.675 ± 0.52 | promoter activity interaction Z-score [2, 11]: 0.408 ± 0.1 | promoter activity interaction Z-score [2, 12]: 0.209 ± 0.16 | promoter activity interaction Z-score [2, 13]: 0.289 ± 0.15 | promoter activity interaction Z-score [2, 14]: 0.578 ± 0.075 | promoter activity interaction Z-score [2, 15]: 0.901 ± 0.57 | promoter activity interaction Z-score [2, 16]: 0.213 ± 0.23 | promoter activity interaction Z-score [2, 17]: 0.391 ± 0.17 | promoter activity interaction Z-score [2, 18]: 1.38 ± 0.55 | promoter activity interaction Z-score [2, 19]: 1.16 ± 0.52 | promoter activity interaction Z-score [2, 20]: 0.44 ± 0.26 | promoter activity interaction Z-score [2, 21]: 1.42 ± 0.091 | promoter activity interaction Z-score [2, 22]: 1.7 ± 0.14 | promoter activity interaction Z-score [3, 7]: -0.317 ± 0.4 | promoter activity interaction Z-score [3, 8]: 0.283 ± 0.085 | promoter activity interaction Z-score [3, 9]: 0.0614 ± 0.37 | promoter activity interaction Z-score [3, 10]: 0.333 ± 0.36 | promoter activity interaction Z-score [3, 11]: 0.0303 ± 0.3 | promoter activity interaction Z-score [3, 12]: 0.284 ± 0.18 | promoter activity interaction Z-score [3, 13]: 0.709 ± 0.41 | promoter activity interaction Z-score [3, 14]: 0.198 ± 0.39 | promoter activity interaction Z-score [3, 15]: -0.722 ± 0.31 | promoter activity interaction Z-score [3, 16]: -0.0385 ± 0.32 | promoter activity interaction Z-score [3, 17]: -1.06 ± 0.97 | promoter activity interaction Z-score [3, 18]: 0.199 ± 1.1 | promoter activity interaction Z-score [3, 19]: -0.481 ± 0.17 | promoter activity interaction Z-score [3, 20]: 1.24 ± 0.08 | promoter activity interaction Z-score [3, 21]: 1.09 ± 0.2 | promoter activity interaction Z-score [3, 22]: 0.488 ± 0.83 | promoter activity interaction Z-score [4, 7]: 0.134 ± 0.3 | promoter activity interaction Z-score [4, 8]: 0.171 ± 0.2 | promoter activity interaction Z-score [4, 9]: 0.341 ± 0.11 | promoter activity interaction Z-score [4, 10]: 0.571 ± 0.73 | promoter activity interaction Z-score [4, 11]: 0.745 ± 0.54 | promoter activity interaction Z-score [4, 12]: 1.04 ± 0.39 | promoter activity interaction Z-score [4, 13]: 0.56 ± 0.27 | promoter activity interaction Z-score [4, 14]: 0.303 ± 0.42 | promoter activity interaction Z-score [4, 15]: 0.118 ± 0.27 | promoter activity interaction Z-score [4, 16]: 0.355 ± 0.34 | promoter activity interaction Z-score [4, 17]: -0.251 ± 0.88 | promoter activity interaction Z-score [4, 18]: -0.337 ± 0.84 | promoter activity interaction Z-score [4, 19]: 0.598 ± 0.44 | promoter activity interaction Z-score [4, 20]: 1.92 ± 1.2 | promoter activity interaction Z-score [4, 21]: 2.53 ± 2.5 | promoter activity interaction Z-score [4, 22]: 2.68 ± 1.7 | promoter activity interaction Z-score [5, 7]: 0.154 ± 0.019 | promoter activity interaction Z-score [5, 8]: 0.4615 ± 0.00081 | promoter activity interaction Z-score [5, 9]: 0.443 ± 0.19 | promoter activity interaction Z-score [5, 10]: 0.4 ± 0.53 | promoter activity interaction Z-score [5, 11]: 0.18 ± 0.23 | promoter activity interaction Z-score [5, 12]: 0.618 ± 0.11 | promoter activity interaction Z-score [5, 13]: 0.555 ± 0.098 | promoter activity interaction Z-score [5, 14]: 0.287 ± 0.083 | promoter activity interaction Z-score [5, 15]: 0.259 ± 0.017 | promoter activity interaction Z-score [5, 16]: 0.436 ± 0.14 | promoter activity interaction Z-score [5, 17]: 0.48 ± 0.11 | promoter activity interaction Z-score [5, 18]: 0.363 ± 0.93 | promoter activity interaction Z-score [5, 19]: -0.597 ± 0.028 | promoter activity interaction Z-score [5, 20]: 0.693 ± 0.26 | promoter activity interaction Z-score [5, 21]: 0.532 ± 0.4 | promoter activity interaction Z-score [5, 22]: -0.372 ± 0.24 | promoter activity interaction Z-score [6, 7]: -0.592 ± 1.1 | promoter activity interaction Z-score [6, 8]: 0.924 ± 0.68 | promoter activity interaction Z-score [6, 9]: -0.26 ± 0.81 | promoter activity interaction Z-score [6, 10]: 0.91 ± 0.25 | promoter activity interaction Z-score [6, 11]: -0.356 ± 1 | promoter activity interaction Z-score [6, 12]: 0.371 ± 2.1 | promoter activity interaction Z-score [6, 13]: 0.781 ± 1.4 | promoter activity interaction Z-score [6, 14]: -0.463 ± 0.096 | promoter activity interaction Z-score [6, 15]: 0.348 ± 0.41 | promoter activity interaction Z-score [6, 16]: 0.458 ± 1.9

— the supplement of paper PMC12282887
